HT1080NT lethal – kills 2HG-producing HT-1080-NT fibrosarcoma cells; hit rate 1.6% among 360,000; HT-1080-NT fibrosarcoma viability, CellTiter-Glo ATP luminescence, 48 h; AID 686970; Potency, µM (series often up to 46.1 µM), actives largely listed as cytotoxic;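 further: NT is the 2HG producing partner of a matched IDH1 knockdown line; nearly all actives have a fitted effect of over 55% in size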
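Toxicity toward the 2HG-producing NT line was scored as %Activity, normalised to DMSO and no-cell wells, from CellTiter-Glo luminescence after 48 hours' treatment.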
MCF10A rerep – inducers of DNA re-replication in MCF 10A breast cells; MCF 10A DNA re-replication, Hoechst nuclear intensity, 48 h; Potency, µM (top dose mostly 46.1 µM), usual class: activators; hit rate 2.9% among 350,000; further: nearly all actives have a fitted effect of over 50% in size
KB-3-1 tox – kills parental KB-3-1 adenocarcinoma cells; KB-3-1 viability, CellTiter-Glo ATP luminescence, 72 h; Potency, µM (highest dose often 46.1 µM), usual class: cytotoxic; hit rate 1.4% among 400,000; AID 1347075; further: nearly all actives have a fitted effect of over 60% in size
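72 h, 37 °C compound treatment of KB-3-1 parental cells; CellTiter-Glo added, 10 min, luminescence read. Data corrected against DMSO-only plates and normalized before curve fitting.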
HT1080 IDH1KD tx – toxicity to HT-1080 IDH1 knockdown cells (counter line); HT-1080 IDH1 knockdown viability, ATP luminescence, 48 h; Potency, µM (highest dose often 46.1 µM), hits mostly cytotoxic; hit rate 2% among 360,000; AID 686971
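CellTiter-Glo luminescence after 48 h compound exposure at 37 degrees C of IDH1-knockdown HT-1080 cells in 5% FBS RPMI. %Activity scaled between DMSO wells and cell-free media wells, with curves fitted and assigned curve classes.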
SW480 rereplic – DNA re-replication induction in SW480 cells; SW480 DNA re-replication, Hoechst DNA content imaging, 48 h; hit rate 1.8% among 340,000; Potency, µM (doses to about 46.1 µM), usual class: activators; AID 624297; further: nearly all actives have a fitted effect of over 55% in size
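Compounds, transferred as 23 nL by pin tool, were incubated with cells for 48 hr; DNA content per nucleus was then quantified by Hoechst staining and fluorescence plate imaging.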
KB-V1 cytotox – kills drug-selected multidrug resistant KB-V1 cells; KB-V1 MDR cells viability, CellTiter-Glo, 72 h; Potency, µM (doses to about 46.1 µM), usual class: cytotoxic; hit rate 3.4% among 400,000; AID 1347076; further: nearly all actives have a fitted effect of over 60% in size
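Cytotoxicity via CellTiter-Glo luminescence after 72 h compound exposure at 37 degrees C. Cells: drug-selected KB-V1 line, DMEM phenol-red free plus 10% FBS. Compounds tested at multiple concentrations; normalized data fitted to concentration-effect curves.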
Of the large screens only hits and unclear results are named; the others gave an inactive call. Compounds with a hit are over-represented: about 7.9% of the library has one in this group of screens. The call rests on the fitted dose curve; in most records, active means well fitted curve in the direction sought with a large enough effect; inconclusive means small, poorly fitted or top-dose-only effect, or another doubt; inactive means no such curve, though single readings can be large; an effect the other way counts as inactive or inconclusive.

COc1ccc(-c2cc(C3CCN(c4ccc(C(C)=O)cc4[N+](=O)[O-])CC3)[nH]n2)cc1	HT1080NT lethal inconclusive, KB-3-1 tox inconclusive, HT1080 IDH1KD tx inconclusive, KB-V1 cytotox 15µM
OCCNc1nc(C2CC2)nc2c1nnn2Cc1ccccc1Cl	MCF10A rerep inconclusive, HT1080 IDH1KD tx inconclusive, KB-V1 cytotox 6.51µM
O=C1CCN(Cc2ccccc2)CCN1[C@H](CO)Cc1ccccc1	SW480 rereplic 5.17µM, KB-V1 cytotox inconclusive
c1ccc(CNC2=NCCCCC2)cc1	none
COC(=O)c1sccc1NC(=O)c1cccnc1	none
COc1cccc(C(=O)Nc2cccc3ccccc23)c1	none
O=C(NNC1=C(C(=O)C(F)(F)F)CCC1)c1ccc(Br)cc1	HT1080NT lethal inconclusive, MCF10A rerep inconclusive, HT1080 IDH1KD tx 10µM, SW480 rereplic 9.2µM
Cc1ccc(NC(=O)CCc2c[nH]c3ccccc23)nc1	HT1080NT lethal inconclusive, MCF10A rerep inconclusive, KB-3-1 tox 4.11µM, HT1080 IDH1KD tx inconclusive, SW480 rereplic 3.26µM, KB-V1 cytotox inconclusive
COc1cc2nc(=S)n(CCCN3CCOCC3)c(N)c2cc1OC	none
CCOc1ccc(S(=O)(=O)Nc2cccc(C(=O)NCCCN3CCCC3=O)c2)cc1	KB-V1 cytotox inconclusive
CCCc1c(C(=O)N/N=C/c2c[nH]c3ccccc23)nnn1-c1nonc1N	none (no result: MCF10A rerep, SW480 rereplic)
O=C(NCc1ccco1)C1CC(c2ccccc2O)=NO1 (stereo not given)	MCF10A rerep inconclusive, HT1080 IDH1KD tx inconclusive
Cc1oc2c(c1C(=O)O)C(=O)c1ccccc1C2=O	KB-3-1 tox inconclusive
COc1ccc2c(c1)c1c(c(=O)n(-c3ccc(F)c(Cl)c3)c(=O)n1CC(N)=O)n2C	none (no result: HT1080NT lethal, MCF10A rerep, HT1080 IDH1KD tx, SW480 rereplic)
Cc1ccc2[nH]c(=O)c(CN(CC3CCCO3)C(=S)NCc3ccco3)cc2c1 (stereo not given)	none
COc1ccc2sc(-c3ccc(N(C)C)cc3)c(C#Cc3cncn3C)c2c1	HT1080NT lethal 25.9µM, MCF10A rerep inconclusive, KB-3-1 tox 10.3µM, HT1080 IDH1KD tx 25.9µM, SW480 rereplic 1.3µM, KB-V1 cytotox inconclusive
C/C(=N\Nc1ccc([N+](=O)[O-])cc1[N+](=O)[O-])c1cccnc1	none
CCOc1ccc(C(C(=O)NCC2CCCO2)N(CCc2cccc(C)c2)C(=O)c2snc(C(N)=O)c2N)cc1 (stereo not given)	HT1080NT lethal inconclusive, MCF10A rerep inconclusive, KB-3-1 tox inconclusive, HT1080 IDH1KD tx inconclusive, KB-V1 cytotox 21µM
N#C/C(=C\c1ccncc1)c1nc2ccccc2o1	HT1080NT lethal inconclusive, MCF10A rerep 15µM, HT1080 IDH1KD tx inconclusive
COc1ccccc1NC(=S)NNC(=S)Nc1ccc(OC(F)F)cc1	MCF10A rerep inconclusive, HT1080 IDH1KD tx inconclusive
Cc1noc(C)c1CSc1ccc2ccccc2n1	MCF10A rerep inconclusive, KB-V1 cytotox 20.6µM
CCCC1CCc2c(sc(N)c2C(N)=O)C1 (stereo not given)	MCF10A rerep inconclusive, KB-V1 cytotox 16µM
N#Cc1nc(/C=C/c2ccc(F)cc2)oc1N1CCCCC1	none (no result: HT1080NT lethal, MCF10A rerep, HT1080 IDH1KD tx, SW480 rereplic)
COc1ccc(NC(=O)c2nnn(Cc3ccccc3C)c2N)c(OC)c1	KB-3-1 tox inconclusive (no result: HT1080NT lethal, MCF10A rerep, HT1080 IDH1KD tx, SW480 rereplic)
COc1ccc(-c2sc3cc4c(cc3c2C#CC2(O)CCCCC2)OCO4)cc1	MCF10A rerep 23.1µM
O=C(CSc1ncnc2ccccc12)Nc1ccc2c(c1)OCO2	MCF10A rerep inconclusive
O=C(Nc1nc2cc3c(cc2s1)OCCO3)C1=COCCO1	HT1080NT lethal 15µM, HT1080 IDH1KD tx 13µM
O=Cc1cc(N=Nc2cccc(C(=O)O)c2)ccc1O	HT1080NT lethal inconclusive, KB-3-1 tox inconclusive, HT1080 IDH1KD tx 15µM
COC(=O)c1ccc(Nc2cc(C)nc3ccccc23)cc1	HT1080NT lethal 18µM, MCF10A rerep inconclusive, KB-3-1 tox inconclusive, HT1080 IDH1KD tx 21µM, SW480 rereplic inconclusive, KB-V1 cytotox inconclusive
CC(=O)O/N=C/c1c(NCc2ccccc2)nc2c(C)cccn2c1=O	KB-V1 cytotox inconclusive
Cc1cccc(Oc2ccc(S(=O)(=O)N3CCCCC3)cc2NC(=O)C2=COCCO2)c1	HT1080 IDH1KD tx inconclusive
CCN(C(=O)COC(=O)Cn1cnc2c1c(=O)n(C)c(=O)n2C)C1CCS(=O)(=O)C1 (stereo not given)	none
CCCn1c(SCc2nc(N)nc(N3CCCCC3)n2)nc2c1c(=O)n(C)c(=O)n2C	none
O=C(/C=C/c1ccc(F)cc1)N1CCN(c2ncccn2)CC1	KB-V1 cytotox inconclusive
CCN(CC(=O)NCc1ccc(F)cc1)CC(=O)Nc1ccccc1-c1ccccc1	MCF10A rerep inconclusive, KB-V1 cytotox inconclusive
C=CCN1CCN(C(=O)CSc2ccccc2)CC1	none
Cc1cc(C(=O)NC2CCCC2)on1	KB-V1 cytotox inconclusive
O=C(Nc1ccc(Cl)cc1)Nc1cccc2nsnc12	MCF10A rerep 18µM, SW480 rereplic inconclusive
CSc1nc(N2CCOCC2)nc2ccc(C)cc12	MCF10A rerep 21µM, SW480 rereplic inconclusive
Nc1ccc2c(c1)COc1ccccc1O2	KB-V1 cytotox 18.4µM
Cc1nc(CN(C)C(=O)c2cc(COc3ccc4ncccc4c3)on2)cs1	HT1080NT lethal 4.1µM, KB-3-1 tox inconclusive, HT1080 IDH1KD tx inconclusive, SW480 rereplic inconclusive, KB-V1 cytotox inconclusive
C=CCOc1ccc(C2C(C#N)=C(N)N(Nc3ccccc3)C3=C2C(=O)CCC3)cc1OC (stereo not given)	HT1080NT lethal inconclusive, MCF10A rerep 23.1µM, KB-3-1 tox inconclusive, HT1080 IDH1KD tx inconclusive, SW480 rereplic inconclusive
NC(=O)NC(=O)COC(=O)c1ccc(Cl)c(S(=O)(=O)N(Cc2ccccc2)c2ccc(Cl)cc2)c1	HT1080NT lethal inconclusive, MCF10A rerep 21µM, HT1080 IDH1KD tx inconclusive
COC(=O)N=Nc1c(O)n(Cc2ccccc2)c2ccccc12	HT1080NT lethal inconclusive
Cc1ccc(S(=O)(=O)Nc2ccccc2C=Nc2cccc(C)c2C)cc1	MCF10A rerep inconclusive
